37 targets from the supplement of paper PMC10849652 can be followed below.

Of roughly 7,900 targets only a part is listed; those with a hit were picked by preference. About 0.6% of all pairs of compound and target were hits.

UniProt Q9NUY8, sequence (Q9NUY8 whole entry, looked up): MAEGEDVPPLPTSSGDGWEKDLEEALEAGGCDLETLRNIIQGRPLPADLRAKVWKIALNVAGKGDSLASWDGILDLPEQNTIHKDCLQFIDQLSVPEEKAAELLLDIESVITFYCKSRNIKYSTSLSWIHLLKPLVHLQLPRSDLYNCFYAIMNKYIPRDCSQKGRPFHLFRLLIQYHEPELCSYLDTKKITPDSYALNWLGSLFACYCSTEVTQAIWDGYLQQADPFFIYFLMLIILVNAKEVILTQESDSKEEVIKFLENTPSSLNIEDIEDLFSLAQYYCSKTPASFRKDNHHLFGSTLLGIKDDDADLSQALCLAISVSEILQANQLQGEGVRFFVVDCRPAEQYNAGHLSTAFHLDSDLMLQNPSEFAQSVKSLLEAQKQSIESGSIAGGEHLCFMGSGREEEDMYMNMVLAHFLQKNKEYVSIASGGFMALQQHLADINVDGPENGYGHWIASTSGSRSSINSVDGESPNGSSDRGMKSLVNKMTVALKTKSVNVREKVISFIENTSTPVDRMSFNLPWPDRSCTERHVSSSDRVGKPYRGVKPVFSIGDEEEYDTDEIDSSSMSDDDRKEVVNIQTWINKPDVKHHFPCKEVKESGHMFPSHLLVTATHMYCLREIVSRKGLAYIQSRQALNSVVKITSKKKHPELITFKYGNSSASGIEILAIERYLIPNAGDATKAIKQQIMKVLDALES
UniProt Q9UHB9, sequence (Q9UHB9 whole entry, looked up): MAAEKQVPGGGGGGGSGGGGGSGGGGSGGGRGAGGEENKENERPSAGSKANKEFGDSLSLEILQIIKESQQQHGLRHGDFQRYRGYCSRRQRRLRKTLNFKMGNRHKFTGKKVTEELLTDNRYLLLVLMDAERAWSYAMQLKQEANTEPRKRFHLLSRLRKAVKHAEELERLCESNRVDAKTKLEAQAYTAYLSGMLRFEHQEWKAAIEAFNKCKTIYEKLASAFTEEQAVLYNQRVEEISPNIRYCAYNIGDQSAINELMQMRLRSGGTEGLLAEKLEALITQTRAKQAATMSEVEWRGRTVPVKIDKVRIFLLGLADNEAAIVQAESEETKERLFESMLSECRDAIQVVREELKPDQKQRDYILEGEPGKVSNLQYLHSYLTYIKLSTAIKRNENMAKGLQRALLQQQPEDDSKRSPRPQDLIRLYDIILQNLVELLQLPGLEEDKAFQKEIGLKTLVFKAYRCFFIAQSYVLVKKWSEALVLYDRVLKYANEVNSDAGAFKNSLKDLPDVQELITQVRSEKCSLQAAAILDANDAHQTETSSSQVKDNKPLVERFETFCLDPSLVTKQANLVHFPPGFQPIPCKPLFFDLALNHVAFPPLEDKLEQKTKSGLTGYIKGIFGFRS
UniProt Q8TCT7, sequence (Q8TCT7 whole entry, looked up): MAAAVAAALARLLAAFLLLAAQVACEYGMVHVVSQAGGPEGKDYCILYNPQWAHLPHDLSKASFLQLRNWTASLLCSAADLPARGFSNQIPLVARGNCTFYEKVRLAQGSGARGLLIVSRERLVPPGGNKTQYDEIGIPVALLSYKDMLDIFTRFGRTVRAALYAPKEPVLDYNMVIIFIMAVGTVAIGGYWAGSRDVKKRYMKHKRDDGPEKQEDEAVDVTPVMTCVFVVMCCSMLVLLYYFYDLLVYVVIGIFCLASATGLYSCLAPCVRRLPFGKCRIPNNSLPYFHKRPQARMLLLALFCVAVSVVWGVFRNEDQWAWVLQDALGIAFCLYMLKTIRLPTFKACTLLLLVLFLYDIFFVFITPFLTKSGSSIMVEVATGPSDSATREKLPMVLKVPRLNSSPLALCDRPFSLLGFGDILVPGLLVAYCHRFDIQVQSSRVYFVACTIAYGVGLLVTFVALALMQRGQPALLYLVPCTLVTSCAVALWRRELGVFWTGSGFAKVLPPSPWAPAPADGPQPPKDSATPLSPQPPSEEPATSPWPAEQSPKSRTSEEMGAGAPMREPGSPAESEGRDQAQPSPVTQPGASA
UniProt O95926, sequence (O95926 whole entry, looked up): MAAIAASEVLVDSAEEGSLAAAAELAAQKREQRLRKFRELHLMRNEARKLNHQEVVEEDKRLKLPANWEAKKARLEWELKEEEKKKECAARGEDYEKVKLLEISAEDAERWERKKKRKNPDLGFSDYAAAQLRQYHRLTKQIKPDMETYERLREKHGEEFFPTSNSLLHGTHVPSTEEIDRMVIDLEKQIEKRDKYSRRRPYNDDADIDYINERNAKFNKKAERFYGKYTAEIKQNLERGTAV
UniProt Q9UDY2, sequence (Q9UDY2 whole entry, looked up): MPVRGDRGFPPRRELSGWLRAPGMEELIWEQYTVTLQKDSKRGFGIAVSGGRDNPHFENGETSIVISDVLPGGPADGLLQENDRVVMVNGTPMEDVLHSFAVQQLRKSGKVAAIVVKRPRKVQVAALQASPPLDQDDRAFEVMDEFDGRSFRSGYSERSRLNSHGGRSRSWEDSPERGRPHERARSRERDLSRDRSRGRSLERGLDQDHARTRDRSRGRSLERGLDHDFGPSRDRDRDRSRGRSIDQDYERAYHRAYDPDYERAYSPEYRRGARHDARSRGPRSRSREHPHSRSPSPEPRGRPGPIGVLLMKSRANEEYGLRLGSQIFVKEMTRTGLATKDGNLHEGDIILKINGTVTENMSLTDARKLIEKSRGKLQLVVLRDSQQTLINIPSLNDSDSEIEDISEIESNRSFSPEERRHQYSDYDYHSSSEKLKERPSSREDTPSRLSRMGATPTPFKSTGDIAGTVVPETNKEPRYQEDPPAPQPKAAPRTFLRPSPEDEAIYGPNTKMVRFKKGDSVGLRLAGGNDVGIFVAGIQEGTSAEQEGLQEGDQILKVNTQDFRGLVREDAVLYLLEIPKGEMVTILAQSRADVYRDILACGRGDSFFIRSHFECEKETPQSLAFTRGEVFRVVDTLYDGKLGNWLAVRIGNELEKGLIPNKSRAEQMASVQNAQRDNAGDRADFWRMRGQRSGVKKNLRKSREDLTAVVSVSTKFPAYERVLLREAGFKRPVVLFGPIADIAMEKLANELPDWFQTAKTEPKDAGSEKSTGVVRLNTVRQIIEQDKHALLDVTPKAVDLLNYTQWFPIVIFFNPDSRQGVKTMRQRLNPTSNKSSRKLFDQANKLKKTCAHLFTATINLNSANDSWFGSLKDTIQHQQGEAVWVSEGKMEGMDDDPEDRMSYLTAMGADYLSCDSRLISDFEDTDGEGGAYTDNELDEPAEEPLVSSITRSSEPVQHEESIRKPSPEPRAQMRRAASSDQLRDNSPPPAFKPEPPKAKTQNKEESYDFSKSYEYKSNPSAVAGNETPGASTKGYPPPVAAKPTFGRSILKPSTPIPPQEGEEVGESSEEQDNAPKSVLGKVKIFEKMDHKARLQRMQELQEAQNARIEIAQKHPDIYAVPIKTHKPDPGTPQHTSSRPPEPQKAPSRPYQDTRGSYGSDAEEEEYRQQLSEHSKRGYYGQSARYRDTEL
UniProt Q8NEW0, sequence (Q8NEW0 whole entry, looked up): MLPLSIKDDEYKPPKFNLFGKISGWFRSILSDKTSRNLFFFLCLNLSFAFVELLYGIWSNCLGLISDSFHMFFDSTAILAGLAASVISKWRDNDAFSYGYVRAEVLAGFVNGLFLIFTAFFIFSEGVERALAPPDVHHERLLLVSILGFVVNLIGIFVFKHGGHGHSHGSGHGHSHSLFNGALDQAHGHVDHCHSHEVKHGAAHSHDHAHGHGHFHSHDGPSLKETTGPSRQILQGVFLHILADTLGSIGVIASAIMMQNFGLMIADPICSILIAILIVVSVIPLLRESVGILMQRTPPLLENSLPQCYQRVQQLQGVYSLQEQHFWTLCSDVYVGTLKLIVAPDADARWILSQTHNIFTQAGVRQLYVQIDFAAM
UniProt Q13573, sequence (Q13573 whole entry, looked up): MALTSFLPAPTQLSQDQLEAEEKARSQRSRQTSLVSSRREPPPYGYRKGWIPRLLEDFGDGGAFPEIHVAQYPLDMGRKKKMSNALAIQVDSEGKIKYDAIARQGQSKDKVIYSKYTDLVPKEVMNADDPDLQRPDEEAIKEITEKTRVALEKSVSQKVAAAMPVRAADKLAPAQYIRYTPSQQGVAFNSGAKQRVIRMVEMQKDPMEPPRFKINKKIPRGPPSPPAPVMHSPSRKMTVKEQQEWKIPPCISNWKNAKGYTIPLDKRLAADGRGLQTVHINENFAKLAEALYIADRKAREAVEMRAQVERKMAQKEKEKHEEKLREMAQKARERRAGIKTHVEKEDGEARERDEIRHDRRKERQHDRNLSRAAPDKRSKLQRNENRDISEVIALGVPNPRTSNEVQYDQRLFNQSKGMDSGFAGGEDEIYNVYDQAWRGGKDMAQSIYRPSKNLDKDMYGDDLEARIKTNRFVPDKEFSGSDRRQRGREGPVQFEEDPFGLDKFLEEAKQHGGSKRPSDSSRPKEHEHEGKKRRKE
UniProt O95772, sequence (O95772 whole entry, looked up): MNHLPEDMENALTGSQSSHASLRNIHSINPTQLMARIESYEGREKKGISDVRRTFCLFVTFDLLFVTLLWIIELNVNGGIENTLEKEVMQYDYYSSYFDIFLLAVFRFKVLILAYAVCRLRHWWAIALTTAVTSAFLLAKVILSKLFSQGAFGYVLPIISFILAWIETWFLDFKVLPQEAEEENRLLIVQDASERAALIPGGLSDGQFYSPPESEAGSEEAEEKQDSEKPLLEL
UniProt Q16629, sequence (Q16629 whole entry, looked up): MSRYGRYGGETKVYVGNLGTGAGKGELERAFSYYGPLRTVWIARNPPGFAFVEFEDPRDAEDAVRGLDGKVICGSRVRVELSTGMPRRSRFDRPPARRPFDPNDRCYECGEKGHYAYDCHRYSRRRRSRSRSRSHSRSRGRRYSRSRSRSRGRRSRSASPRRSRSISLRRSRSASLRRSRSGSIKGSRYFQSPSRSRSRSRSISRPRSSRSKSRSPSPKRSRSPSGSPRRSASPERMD
UniProt P30626, sequence (P30626 whole entry, looked up): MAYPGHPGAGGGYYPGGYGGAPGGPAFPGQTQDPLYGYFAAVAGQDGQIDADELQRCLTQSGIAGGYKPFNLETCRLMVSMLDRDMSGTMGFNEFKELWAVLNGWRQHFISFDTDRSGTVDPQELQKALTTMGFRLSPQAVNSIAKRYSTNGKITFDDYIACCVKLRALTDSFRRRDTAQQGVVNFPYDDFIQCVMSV

Compound in one assay: Cn1cc(-c2ccc3c(c2)CCN3C(=O)Cc2cccc(C(F)(F)F)c2)c2c(N)ncnc21
The assay can be described thus: log2 fold change, soluble protein after heating vs DMSO (PISA); higher = thermal stabilisation; K562 cells, 10 uM, 30 min; active = over 0.2 and 3.5 SD of the protein, either way, in both replicates (recomputed). The method, boiled down: (§1)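 Quantification of soluble protein used TMTpro 16plex LC-MS/MS, with channel sums equalised. Samples were the supernatant after 21,000xg for 90 min of pooled aliquots from K562 cells (2×10^6 cells/mL) treated with 10 μM compound for 30 min, heated for 3 min over 48°C-58°C, and extracted in PBS with 0.5% NP-40 at 4°C. Values, from duplicates, describe thermal stability against control samples on a log2 fold-change scale.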
For SYF2 (UniProt O95926), the log2 fold change was -0.193 (inactive).
In the case of STK25 (UniProt O00506), the log2 fold change is 0.008 (inactive).
With SYMPK (UniProt Q92797), the log2 fold change was -0.017 (inactive).
For SP1 (UniProt P08047), the log2 fold change is -0.018 (inactive).
As for SSB (UniProt P05455), the log2 fold change was -0.048 (inactive).
For the target STARD3NL (UniProt O95772), the log2 fold change was -0.048 (inactive).
SPG21 (UniProt Q9NZD8): the log2 fold change is 0.022 (inactive).
Same read-out and setting: to SRP68 (UniProt Q9UHB9) belongs -0.026 (inactive); to TJP2 isoform 7 (UniProt Q9UDY2), 0.009 (inactive).
On the same count and under the same terms, to SPPL2B (UniProt Q8TCT7) belongs 0.116 (inactive); to SRSF7 (UniProt Q16629), -0.177 (inactive).
Same read-out and setting: the same measure for SNW1 (UniProt Q13573): -0.055 (inactive).
On to TBC1D23 (UniProt Q9NUY8), for which the log2 fold change is 0.025 (inactive).
The same measure, in the same setting: to SLC30A7 (UniProt Q8NEW0) belongs 0.048 (inactive).

Compound in a further assay: Cn1cc(-c2ccc3nnc(C(F)(F)c4ccc5ncccc5c4)n3n2)cn1
The assay is described as above. The essentials:
as §1
As to STAT5B (UniProt P51692), the log2 fold change is 0.08 (inactive).
For the target STAT3 (UniProt P40763), the log2 fold change is 0.013 (inactive).
Turning to STAM2 (UniProt O75886), the log2 fold change was 0.009 (inactive).
With TIAL1 isoform 2 (UniProt Q01085), the log2 fold change is -0.001 (inactive).
Turning to SLC38A9 (UniProt Q8NBW4), the log2 fold change was -0.034 (inactive).
On the same count and under the same terms, to STAT5A (UniProt P42229) belongs 0.104 (inactive).
Same read-out and setting: the same measure for SNX5 (UniProt Q9Y5X3): 0.001 (inactive); for SMARCE1 (UniProt Q969G3): -0.09 (inactive).
Take SRSF3 (UniProt P84103): the log2 fold change is -0.154 (inactive).
In the case of SMC5 (UniProt Q8IY18), the log2 fold change is -0.102 (inactive).
Same read-out and setting: the same measure for SNX1 (UniProt Q13596): -0.028 (inactive); for TARBP1 (UniProt Q13395): -0.013 (inactive); for STX17 (UniProt P56962): 0.002 (inactive).
Regarding SMARCAD1 isoform 2 (UniProt Q9H4L7), the log2 fold change is 0.034 (inactive).
Same read-out and setting: the same measure for TIMM10 (UniProt P62072): 0.153 (inactive).
On to SPCS2 (UniProt Q15005), for which the log2 fold change is 0.025 (inactive).
For the target SMAP2 (UniProt Q8WU79), the log2 fold change was -0.004 (inactive).
Consider TK1 (UniProt P04183), for which the log2 fold change was 0 (inactive).
On the same count and under the same terms, the same measure for TIMM44 (UniProt O43615): -0.002 (inactive).
For TIMM29 (UniProt Q9BSF4), the log2 fold change is 0.057 (inactive).
Consider SRI (UniProt P30626), for which the log2 fold change was 0.328 (inactive).
Still for that read-out and setting: to SORT1 (UniProt Q99523) belongs -0.026 (inactive); to SLC7A6 (UniProt Q92536), -0.087 (inactive).
Same read-out and setting: the same measure for SYF2 (UniProt O95926): -0.021 (inactive); for STK25 (UniProt O00506): 0.007 (inactive).
Turning to SYMPK (UniProt Q92797), the log2 fold change was -0.043 (inactive).
Consider SP1 (UniProt P08047), for which the log2 fold change is 0.091 (inactive).
Turning to SSB (UniProt P05455), the log2 fold change was -0.02 (inactive).
Consider STARD3NL (UniProt O95772), for which the log2 fold change is 0.025 (inactive).
In the case of SPG21 (UniProt Q9NZD8), the log2 fold change was 0.027 (inactive).
Regarding SRP68 (UniProt Q9UHB9), the log2 fold change was -0.08 (inactive).
TJP2 isoform 7 (UniProt Q9UDY2): the log2 fold change is 0.014 (inactive).
With SPPL2B (UniProt Q8TCT7), the log2 fold change was -0.118 (inactive).
For the target SRSF7 (UniProt Q16629), the log2 fold change was -0.126 (inactive).
With SNW1 (UniProt Q13573), the log2 fold change is -0.043 (inactive).
Still for that read-out and setting: to TBC1D23 (UniProt Q9NUY8) belongs 0.006 (inactive); to SLC30A7 (UniProt Q8NEW0), -0.026 (inactive).

Compound in the next assay: Cn1cncc1[C@@](N)(c1ccc(Cl)cc1)c1ccc2c(c1)c(-c1cccc(Cl)c1)cc(=O)n2C [tipifarnib]
The assay is described as above. The essentials:
as §1
Turning to STAT5B (UniProt P51692), the log2 fold change was -0.163 (inactive).
With STAT3 (UniProt P40763), the log2 fold change is -0.172 (inactive).
Take STAM2 (UniProt O75886): the log2 fold change is -0.012 (inactive).
Take TIAL1 isoform 2 (UniProt Q01085): the log2 fold change was 0.015 (inactive).
With SLC38A9 (UniProt Q8NBW4), the log2 fold change was 0.038 (inactive).
On the same count and under the same terms, to STAT5A (UniProt P42229) belongs -0.107 (inactive); to SNX5 (UniProt Q9Y5X3), -0.027 (inactive).
Turning to SMARCE1 (UniProt Q969G3), the log2 fold change is -0.082 (inactive).
In the case of SRSF3 (UniProt P84103), the log2 fold change was 0.134 (inactive).
On to SMC5 (UniProt Q8IY18), for which the log2 fold change was 0.032 (inactive).
Turning to SNX1 (UniProt Q13596), the log2 fold change was -0.002 (inactive).
For TARBP1 (UniProt Q13395), the log2 fold change was 0.036 (inactive).
As to STX17 (UniProt P56962), the log2 fold change is -0.012 (inactive).
The same measure, in the same setting: to SMARCAD1 isoform 2 (UniProt Q9H4L7) belongs -0.144 (inactive); to TIMM10 (UniProt P62072), 0.048 (inactive); to SPCS2 (UniProt Q15005), -0.035 (inactive).
Still for that read-out and setting: to SMAP2 (UniProt Q8WU79) belongs -0.014 (inactive).
Take TK1 (UniProt P04183): the log2 fold change is 0 (inactive).
As for TIMM44 (UniProt O43615), the log2 fold change is -0.054 (inactive).
Consider TIMM29 (UniProt Q9BSF4), for which the log2 fold change was -0.046 (inactive).
Same read-out and setting: the same measure for SRI (UniProt P30626): -0.072 (inactive).
Same read-out and setting: to SORT1 (UniProt Q99523) belongs 0.076 (inactive); to SLC7A6 (UniProt Q92536), -0.016 (inactive).
On the same count and under the same terms, to SYF2 (UniProt O95926) belongs 0.027 (inactive).
As to STK25 (UniProt O00506), the log2 fold change was 0.042 (inactive).
Regarding SYMPK (UniProt Q92797), the log2 fold change was -0.152 (inactive).
Consider SP1 (UniProt P08047), for which the log2 fold change is 0.01 (inactive).
On to SSB (UniProt P05455), for which the log2 fold change was 0.051 (inactive).
Take STARD3NL (UniProt O95772): the log2 fold change was -0.064 (inactive).
As to SPG21 (UniProt Q9NZD8), the log2 fold change is -0.115 (inactive).
SRP68 (UniProt Q9UHB9): the log2 fold change was -0.119 (inactive).
Take TJP2 isoform 7 (UniProt Q9UDY2): the log2 fold change is -0.094 (inactive).
Take SPPL2B (UniProt Q8TCT7): the log2 fold change was 0.036 (inactive).
With SRSF7 (UniProt Q16629), the log2 fold change is 0.181 (inactive).
On the same count and under the same terms, the same measure for SNW1 (UniProt Q13573): 0.026 (inactive); for TBC1D23 (UniProt Q9NUY8): 0.003 (inactive).
The same measure, in the same setting: to SLC30A7 (UniProt Q8NEW0) belongs 0.023 (inactive).
